# From the supplement of paper PMC8728848
# Only a selection was taken, and the strongest signals are over-represented in it overall.
# B1: GS7807I-bvu-563-22-563 (Bacteroides vulgatus) (protein)
# chain: IFSSCTDDFEKLNTSNIQVDPADLPFAAQCTEPMTYCYPPQQNMFQFWTNLTIDLYGGYFMTPNGNFTNGDMGENRGHSGGMYENYYLHIFNNTRRIIAQCDASGERGLSGVMRIVQAYGTLMTTDAYGPIPYSSILSGENEVYFEFDSQKDLYKAMLEDLSTAITDISAMGADEIAKLKSFDCWCNGDKDLWVKIANTMKLRMALRLSKRETEAGNAGMNLKAIATEAAQNTLATVNKDILIDKSLENEMWLMFNWGDCGFNANLVTIMSGTKDPRQPLYMTLNTGDIKNEAGTTTVAANSQYLGIRFASGLPAKPNSWGNFSGWIQGNNGSSYSMPLPIMKAAEAYFLLAEAKLRWDIGSESVKNLYENGIRVSMTNELAYRGAYAGIKEYPEGAVDAYINGTSTQIDYTDPIKAELSTPAVNKLSVKWDESASNEEKLERIITQKWLALFPLSTEGWAEQRRTGYPRFFPAFVNESNGAVNTEEGVRRVIYSSQAYDANAKGVEGGIKLLDEENSSKFGISGDKGGTHLWWDNADKGNF
# What was measured:
# Assay in all cases: glycan array binding signal (z-score within array); higher = stronger binding
# Conditions in all cases: glycan notation: IUPAC condensed, linker removed
# [1] = biological target: GlcNAc(b1-3)Gal(b1-4)GlcNAc(b1-3)Gal(b1-4)GlcNAc(b1-3)Gal(b1-4)GlcNAc(b1-2)[GlcNAc(b1-3)Gal(b1-4)GlcNAc(b1-3)Gal(b1-4)GlcNAc(b1-3)Gal(b1-4)GlcNAc(b1-6)]Man(a1-6)[GlcNAc(b1-3)Gal(b1-4)GlcNAc(b1-3)Gal(b1-4)GlcNAc(b1-3)Gal(b1-4)GlcNAc(b1-2)Man(a1-3)]Man(b1-4)GlcNAc(b1-4)[Fuc(a1-6)]GlcNAc
# Summary of the method: (§1)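 Columns mapping to the same glycan were averaged after glycan names were converted to IUPAC-condensed notation. The data come from 3228 arrays in the Consortium for Functional Glycomics database, limited to those with an available protein sequence. Binding is reported as a within-array Z-score averaged across arrays of one protein sequence and across linkers.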
# [2] = biological target: GlcNAc(b1-4)GlcNAc(b1-4)GlcNAc(b1-4)GlcNAc(b1-4)GlcNAc
# Summary of the method: as §1
# [3] = biological target: Man(a1-3)[Man(a1-6)]Man(b1-4)GlcNAc(b1-4)GlcNAc
# Summary of the method: as §1
# [4] = biological target: Neu5Ac(a2-3)Gal(b1-3)[GlcNAc(b1-6)]GalNAc
# Summary of the method: as §1
# Neu5Ac(a2-3)Gal(b1-4)Glc = biological target: Neu5Ac(a2-3)Gal(b1-4)Glc
# Summary of the method: as §1
# [5] = biological target: Neu5Ac(a2-3)Gal(b1-4)GlcNAc(b1-2)Man
# Summary of the method: as §1
# [6] = biological target: Neu5Ac(a2-3)Gal(b1-4)GlcNAc(b1-6)[Neu5Ac(a2-3)Gal(b1-3)]GalNAc
# Summary of the method: as §1
# [7] = biological target: Neu5Ac(a2-3)Gal(b1-4)[Fuc(a1-3)]GlcNAc(b1-3)GalNAc
# Summary of the method: as §1
# [8] = biological target: Neu5Ac(a2-6)Gal(b1-4)GlcNAc(b1-2)Man(a1-6)[Gal(b1-4)GlcNAc(b1-2)Man(a1-3)]Man(b1-4)GlcNAc(b1-4)GlcNAc
# Summary of the method: as §1
# [9] = biological target: Neu5Ac(a2-6)Gal(b1-4)GlcNAc(b1-3)Gal(b1-3)GlcNAc
# Summary of the method: as §1
# [10] = biological target: Neu5Ac(b2-6)Gal(b1-4)GlcNAc
# Summary of the method: as §1
binder,measurement,setting,value
B1,glycan array binding signal (z-score),[1],3.79
same,glycan array binding signal (z-score),[2],-0.951
same,glycan array binding signal (z-score),[3],-0.233
same,glycan array binding signal (z-score),[4],0.671
same,glycan array binding signal (z-score),Neu5Ac(a2-3)Gal(b1-4)Glc,0.689
same,glycan array binding signal (z-score),[5],2.84
same,glycan array binding signal (z-score),[6],-0.221
same,glycan array binding signal (z-score),[7],5.03
same,glycan array binding signal (z-score),[8],1.71
same,glycan array binding signal (z-score),[9],-0.945
same,glycan array binding signal (z-score),[10],-0.47
